Assay results: PubChem BioAssay
Activity calls are given as the source filed them.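 How the source made its calls, unless noted: active means fluorescence slope higher than the sample average by over 3 SD (cut at about -0.22 in these data, passing the limit was not always enough); inactive means the rest.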

tested on: not listed separately; assay: endothelial E-selectin expression blockers – imaging, HUVEC, immunofluorescence, MLSMR starter and 10KST1 sets, primary screen (AID 487;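 active means visually confirmed hit in the image check and inhibition above 20%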;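 on inhibition: signal is fraction of cell area covered by stained E-selectin grains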;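 on nuclei count: 100% = median nuclei count of all wells on the same plate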); settings: HUVEC TNFalpha-induced E-selectin immunofluorescence imaging, at 2 µM; inhibition: stronger effect = higher value; nuclei count: measured here: cell number, toxicity

Compound	nuclei count [%]	inhibition
COC(=O)c1ccccc1NC(=O)CC(NCc1ccccc1)C(=O)O (stereo not given)	116	-21.4% (inactive)
CCOC(=O)N1CCN(C(=O)c2ccc(CS(=O)(=O)c3c(Cl)cccc3Cl)o2)CC1	116	-97.8% (inactive)
O=C(Cc1ccccc1)Nc1ccc(CN2CCOCC2)cc1	107	-2.9% (inactive)
COc1ccc(N(CC(=O)O)S(=O)(=O)c2ccc(OC)c(OC)c2)cc1	111	-11.5% (inactive)
Cc1ccc(C)c(C(=O)CC2(O)C(=O)N(C)c3ccccc32)c1 (stereo not given)	122	-7% (inactive)
CCC1CCCN1Cn1cnc2c([nH]c3ccc(OC)cc32)c1=O (stereo not given)	86.2	-53.1% (inactive)
CC1Cc2nc(SCC(=O)Nc3ccc4c(c3)OCO4)n(-c3ccc(F)cc3)c(=O)c2S1 (stereo not given)	107	-32.8% (inactive)
CCCn1c(C)nc2c(c1=O)c1nc3ccccc3nc1n2CCc1ccccc1	222	-102% (inactive)
CCOC(=O)C(CCc1nnc(N)s1)C(=O)OCC	98.7	-16.4% (inactive)
CCOC(=O)c1c(N)sc(C(=O)N2CCOCC2)c1C	119	-10.6% (inactive)
Cc1oc(-c2cccc(Cl)c2)nc1CN1CCC(C(=O)N2CCN(c3ccccc3F)CC2)CC1	108	-73.6% (inactive)
COc1ccc(NC(=O)CN2CCN(S(=O)(=O)c3ccc(Cl)cc3)CC2)cc1	116	5% (inactive)
O=C(CS(=O)(=O)c1cn(Cc2ccc(Cl)cc2)c2ccccc12)N1CCCC1	111	13.5% (inactive)
O=C(OCc1cc2ccccc2[nH]c1=O)c1ccco1	96.9	40.8% (inactive)
CC1CCCCC1NC(=O)c1nn(C)c(=O)c2ccccc12 (stereo not given)	88.6	13.7% (inactive)
COc1ccccc1Oc1ccc(S(=O)(=O)N2CCOCC2)cc1S(=O)(=O)N1CCOCC1	132	-142% (inactive)
CCOC(=O)N1CCN(C(=O)CSc2ncnc3ccccc23)CC1	115	-10.3% (inactive)
COC(=O)Nc1nnc(CCc2ccccc2)s1	113	-51.8% (inactive)
O=C(c1ccco1)N1CCN(CCCCN2C(=O)c3ccccc3C2=O)CC1	95.4	5.7% (inactive)
Fc1ccccc1Cn1nnc2c(-n3ccnc3)ncnc21	106	-55.2% (inactive)

Compound	nuclei count [%]	inhibition
N/C(=N/O)c1nc(N2CCCC2)nc(N(c2ccccc2)c2ccccc2)n1	104	-300% (inactive)
Cc1ccc(NC(=O)C2CCCN(S(=O)(=O)c3cnc[nH]3)C2)c(Br)c1 (stereo not given)	108	12.8% (inactive)
Cc1ccn2cc(CCNC(=O)CC(C)(C)C)nc2c1	104	-3.4% (inactive)
O=C1c2cccnc2C(=O)N1c1cccc(-c2nc3ccccc3o2)c1	117	-87.2% (inactive)
CSc1nc2c(c(=O)n1C)SC(C)C2 (stereo not given)	115	-32.9% (inactive)
O=C(Nc1cccc2ccccc12)N1CCN(c2ccccc2)CC1	100	-12.2% (inactive)
Cc1nnc(SCC(=O)NCCN2C(=O)CSC2=O)s1	125	-195% (inactive)
CN(C(=O)COc1cc(=O)n(C)c2ccccc12)c1ccc(Br)cc1	142	-178% (inactive)
CCOC(=O)c1c(C)oc2c1c(C(c1ccncc1)N1CCOCC1)c(O)c1ccccc12 (stereo not given)	107	-21.1% (inactive)
CCOC(=O)CNC(=O)CSc1nc(N)cc(N)n1	108	-62.6% (inactive)
CC(C)(CSc1nncn1N)NS(=O)(=O)c1ccc(Cl)cc1	108	-17.3% (inactive)
O=C(CCNS(=O)(=O)c1cccs1)Nc1ccccc1F	109	-9.8% (inactive)
CC(C)(C)c1nnc(NC(=O)C2CCN(c3ncccn3)CC2)s1	111	-13.7% (inactive)
COc1cc(Cl)c(C)cc1NC(=O)COC(=O)c1cnc(C)cn1	110	-118% (inactive)
O=C(CN1CCN(Cc2ccc3c(c2)OCO3)CC1)Nc1ccc2c(c1)OCCO2	85.5	-19.1% (inactive)
CCC(C)NC(=O)C1(C)CCC(=O)N1CCc1ccc(OC)c(OC)c1 (stereo not given)	103	0.6% (inactive)
COC(=O)Cc1c(C)c2ccc(OCC(=O)N3CCOCC3)cc2oc1=O	74.6	-28.7% (inactive)
CC1=C(C(=O)Nc2ccccc2C)C2(CCCC2)C(C(N)=O)C(=O)N1 (stereo not given)	106	-126% (inactive)
O=C(O)C1CC=CCC1C(=O)Nc1ccc(S(=O)(=O)N2CCCc3ccccc32)cc1 (stereo not given)	126	-43.1% (inactive)
CCCC(=O)Nc1ccccc1-c1nnn(CC(=O)Nc2ccc(OC)cc2)n1	83.3	-36.7% (inactive)

molecular target: Voltage-gated potassium channel subunit beta-2 (Rattus norvegicus) (UniProt P62483); assay: inhibitors of rat Kvbeta2 reductase activity – biochemical, NADPH fluorescence, primary screen (AID 622); settings: recombinant KvBeta, 4-cyanobenzaldehyde reduction, at 10 µM, stronger effect = higher value;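 further: slope of raw intensity against log time taken from 70 to 1610 s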
Sequence (P62483 whole entry, looked up): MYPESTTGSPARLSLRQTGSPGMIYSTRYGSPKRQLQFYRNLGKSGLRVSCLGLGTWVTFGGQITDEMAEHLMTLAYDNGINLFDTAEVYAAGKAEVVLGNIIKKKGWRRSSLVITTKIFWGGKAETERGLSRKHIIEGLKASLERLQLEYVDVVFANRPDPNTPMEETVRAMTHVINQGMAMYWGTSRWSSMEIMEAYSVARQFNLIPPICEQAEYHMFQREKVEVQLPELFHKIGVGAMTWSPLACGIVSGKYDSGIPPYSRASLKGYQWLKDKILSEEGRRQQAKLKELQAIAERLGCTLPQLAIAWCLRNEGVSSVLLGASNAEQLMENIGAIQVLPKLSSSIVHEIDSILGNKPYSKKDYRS

Compound	fluorescence slope
COC(=O)c1ccccc1NC(=O)CC(NCc1ccccc1)C(=O)O (stereo not given)	-0.418 (inactive)
CCOC(=O)N1CCN(C(=O)c2ccc(CS(=O)(=O)c3c(Cl)cccc3Cl)o2)CC1	-0.419 (inactive)
O=C(Cc1ccccc1)Nc1ccc(CN2CCOCC2)cc1	-0.418 (inactive)
COc1ccc(N(CC(=O)O)S(=O)(=O)c2ccc(OC)c(OC)c2)cc1	-0.475 (inactive)
Cc1ccc(C)c(C(=O)CC2(O)C(=O)N(C)c3ccccc32)c1 (stereo not given)	-0.45 (inactive)
CCC1CCCN1Cn1cnc2c([nH]c3ccc(OC)cc32)c1=O (stereo not given)	-0.396 (inactive)
CC1Cc2nc(SCC(=O)Nc3ccc4c(c3)OCO4)n(-c3ccc(F)cc3)c(=O)c2S1 (stereo not given)	-0.401 (inactive)
CCCn1c(C)nc2c(c1=O)c1nc3ccccc3nc1n2CCc1ccccc1	-0.303 (inactive)
CCOC(=O)C(CCc1nnc(N)s1)C(=O)OCC	-0.474 (inactive)
CCOC(=O)c1c(N)sc(C(=O)N2CCOCC2)c1C	-0.345 (inactive)
Cc1oc(-c2cccc(Cl)c2)nc1CN1CCC(C(=O)N2CCN(c3ccccc3F)CC2)CC1	-0.552 (inactive)
COc1ccc(NC(=O)CN2CCN(S(=O)(=O)c3ccc(Cl)cc3)CC2)cc1	-0.411 (inactive)
O=C(CS(=O)(=O)c1cn(Cc2ccc(Cl)cc2)c2ccccc12)N1CCCC1	-0.538 (inactive)
O=C(OCc1cc2ccccc2[nH]c1=O)c1ccco1	-0.476 (inactive)
CC1CCCCC1NC(=O)c1nn(C)c(=O)c2ccccc12 (stereo not given)	-0.621 (inactive)
COc1ccccc1Oc1ccc(S(=O)(=O)N2CCOCC2)cc1S(=O)(=O)N1CCOCC1	-0.377 (inactive)
CCOC(=O)N1CCN(C(=O)CSc2ncnc3ccccc23)CC1	-0.525 (inactive)
COC(=O)Nc1nnc(CCc2ccccc2)s1	-0.509 (inactive)
O=C(c1ccco1)N1CCN(CCCCN2C(=O)c3ccccc3C2=O)CC1	-0.593 (inactive)
Fc1ccccc1Cn1nnc2c(-n3ccnc3)ncnc21	-0.519 (inactive)

Compound	fluorescence slope
N/C(=N/O)c1nc(N2CCCC2)nc(N(c2ccccc2)c2ccccc2)n1	-0.593 (inactive)
Cc1ccc(NC(=O)C2CCCN(S(=O)(=O)c3cnc[nH]3)C2)c(Br)c1 (stereo not given)	-0.543 (inactive)
Cc1ccn2cc(CCNC(=O)CC(C)(C)C)nc2c1	-0.307 (inactive)
O=C1c2cccnc2C(=O)N1c1cccc(-c2nc3ccccc3o2)c1	-0.417 (inactive)
CSc1nc2c(c(=O)n1C)SC(C)C2 (stereo not given)	-0.567 (inactive)
O=C(Nc1cccc2ccccc12)N1CCN(c2ccccc2)CC1	-0.525 (inactive)
Cc1nnc(SCC(=O)NCCN2C(=O)CSC2=O)s1	-0.606 (inactive)
CN(C(=O)COc1cc(=O)n(C)c2ccccc12)c1ccc(Br)cc1	-0.513 (inactive)
CCOC(=O)c1c(C)oc2c1c(C(c1ccncc1)N1CCOCC1)c(O)c1ccccc12 (stereo not given)	-0.594 (inactive)
CCOC(=O)CNC(=O)CSc1nc(N)cc(N)n1	-0.385 (inactive)
CC(C)(CSc1nncn1N)NS(=O)(=O)c1ccc(Cl)cc1	-0.447 (inactive)
O=C(CCNS(=O)(=O)c1cccs1)Nc1ccccc1F	-0.3 (inactive)
CC(C)(C)c1nnc(NC(=O)C2CCN(c3ncccn3)CC2)s1	-0.512 (inactive)
COc1cc(Cl)c(C)cc1NC(=O)COC(=O)c1cnc(C)cn1	-0.51 (inactive)
O=C(CN1CCN(Cc2ccc3c(c2)OCO3)CC1)Nc1ccc2c(c1)OCCO2	-0.583 (inactive)
CCC(C)NC(=O)C1(C)CCC(=O)N1CCc1ccc(OC)c(OC)c1 (stereo not given)	-0.606 (inactive)
COC(=O)Cc1c(C)c2ccc(OCC(=O)N3CCOCC3)cc2oc1=O	-0.363 (inactive)
CC1=C(C(=O)Nc2ccccc2C)C2(CCCC2)C(C(N)=O)C(=O)N1 (stereo not given)	-0.483 (inactive)
O=C(O)C1CC=CCC1C(=O)Nc1ccc(S(=O)(=O)N2CCCc3ccccc32)cc1 (stereo not given)	-0.599 (inactive)
CCCC(=O)Nc1ccccc1-c1nnn(CC(=O)Nc2ccc(OC)cc2)n1	-0.36 (inactive)
